The values below come from publication PMC5540273 (PLoS ONE, 2017).

Bounds are passed on as bounds.

The term Kd denotes a measure of binding affinity in units of concentration.

One assay relates to T1, PYK2.
T1 construct: gene PTK2B

Assay [1] concerns RPS6KA5(Kin.Dom.2-C-terminal).
The subject of assay [2] is T2, RSK1(Kin.Dom.2-C-terminal).
T2 construct: gene RPS6KA1

Assay [3] concerns T3, RSK2(Kin.Dom.2-C-terminal).
T3 construct: gene RPS6KA3

Assay [4] has as its system T4, RSK3(Kin.Dom.2-C-terminal).
T4 construct: gene RPS6KA2

Another assay has as its system T5, SNARK.
T5 construct: gene NUAK2
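Also: kd values determined as follow-up on hits from a single-replicate KINOMEscan panel screen.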

Regarding `CC(C)(C)c1ccc(C(=O)Nc2cn3cc(Cl)ccc3n2)cc1`, the Kd in the assay on PYK2 was more than 10 µM.

As to `O=S(=O)(c1ccc(-c2ccnc3[nH]ccc23)cc1)N1CCCC1` [GSK846226], in the assay on RIOK1, the Kd was found to be 0.61 µM.

With `Cc1nnc(-c2ccc3occ(-c4ccc(S(C)=O)cc4)c3c2)[nH]1` (stereo not drawn), in the assay with RIPK1, the Kd is more than 10 µM.

For the molecule `Cl.NC(=O)c1cccc(Nc2nccc(Nc3ccc(Oc4cccc(Cl)c4)c(Cl)c3)n2)c1` [GW659008], in the assay with RIPK2, binding was characterised by a dissociation constant (Kd) of 0.044 µM.

Take `Cn1cncc1-c1ccc2ncnc(Nc3ccc(OCc4ccccc4)cc3)c2c1` [GW320571]: the Kd in the assay on RIPK2 was found to be 0.091 µM; in the assay on SNRK, 8.7 µM.

On to `Cc1cc(N2Cc3ccccc3C2)nc(Nc2ccc(S(=O)(=O)N3CCOCC3)cc2)n1.Cl` [GSK1669917], for which the dissociation constant (Kd) in the assay with RIPK4 is more than 10 µM.

`CS(=O)(=O)c1ccc(-c2nc3n(c2-c2ccncc2)CCC3)cc1` [SKF-105942] gave a Kd with RIPK4 of more than 10 µM.

The molecule `Cc1cccc(-c2cc(Nc3ccncc3)c3ccccc3n2)n1` [GSK223675] returned a dissociation constant Kd in [1] of more than 10 µM.

As for `Cc1ccccc1-n1cnc2c(N)ncnc21` [SKF-97510], in assay [2], the Kd is more than 10 µM.

In the case of `Nc1nc(-c2nccs2)c(-c2ccnc3ccccc23)s1` [GW693542], the dissociation constant (Kd) in assay [3] was more than 10 µM.

As for `CS(=O)(=O)c1ccc(-c2c(-c3ncn[nH]3)sc(N3CCOCC3)c2C#N)cc1`, the dissociation constant (Kd) in [4] is more than 10 µM.

As for `COc1cc2ncn(-c3cc(OCC4CCCO4)c(C(N)=O)s3)c2cc1OC` (stereo not drawn) [GSK204607], the dissociation constant (Kd) with SIK2 was more than 10 µM.

In turn, `CC1=C(C(=O)Nc2cc3cn[nH]c3cc2F)C(c2ccc(C(F)(F)F)cc2)CC(=O)N1` (stereo not drawn) [GSK429286] yielded an equilibrium dissociation constant (Kd) with SNARK of 0.47 µM.

In the assay with SNRK, `Nc1ncnc2[nH]c(-c3ccccc3)nc12` [AH5015] showed a Kd of more than 10 µM.
